Data on seven compounds can be found in PubChem BioAssay (Tox21).

Each structure is given as a SMILES string. Unmarked numbers belong to inactive results. Records with an inconclusive call do not appear. Calls of active or inactive are those of the source. Unless noted, the call rests on the fitted dose curve; in most records, active means well fitted curve in the direction sought with a large enough effect in the repeat runs; inconclusive means weak or mixed curves; inactive means no such curve, though single readings can be large; an effect the other way counts as inactive or inconclusive.

Test [1] is described as follows: A CellTox Green Cytotoxicity Assay to monitor cytotoxicity in HEK293 cells - 8 hour (AID 1224884). Further: nearly all actives have a fitted effect of over 35% in size. Further: potency means the concentration at half of the fitted maximal effect. In short, it runs like this:
(§1)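 Dead-cell fluorescence measured kinetically: asymmetric cyanine dye, HEK293, 600 cells/well, 5 h settle, 23 nL cpd/DMSO, 37 C, reads 0–40 h every 8 h.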

A short description of test [2]: qHTS RealTime-Glo MT Cell Viability Assay in HEK293 cells - 24 hour (AID 1224886). Further: nearly all actives have a fitted effect of over 50% in size. Further: potency means the concentration at half of the fitted maximal effect. On activity change, negative = cytotoxicity: top concentration of the series differs between compounds. In short, it runs like this: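 Quantitative high-throughput screen of the Tox21 10K library in HEK293: cells and RealTime-Glo reagents plated together, compound added at 5 h, luminescence monitored through 40 h at 37 C.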
(Quantitative high-throughput screening tests each substance at several concentrations.)

Test [3] in a line: qHTS RealTime-Glo MT Cell Viability Assay in HEK293 cells - 8 hour (AID 1224887). Further: top concentration of the series differs between compounds; nearly all actives have a fitted effect of over 50% in size. In a few lines: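 600 HEK293 cells per well, dispensed already mixed with RealTime-Glo MT reagents. Compound dosing came 5 h later. The same wells were read for luminescence at 0, 8, 16, 24, 32 and 40 h of exposure at 37 C.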
Test [4] in a line: A CellTox Green Cytotoxicity Assay to monitor cytotoxicity in HEK293 cells - 16 hour (AID 1224888). Further: nearly all actives have a fitted effect of over 35% in size. Further: potency means the concentration at half of the fitted maximal effect. In a few lines:
as §1

The nature of test [5]: qHTS RealTime-Glo MT Cell Viability Assay in HepG2 cells - 0 hour (AID 1224889). Further: nearly all actives have a fitted effect of over 50% in size. In short, it runs like this: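 Compound treatment began 5 h after plating HepG2 cells (600/well) with NanoLuc luciferase and prosubstrate. Plates stayed at 37 C for 40 h; luminescence was captured at six time points, 0 h through 40 h.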
Test [6] in a line: A CellTox Green Cytotoxicity Assay to monitor cytotoxicity in HepG2 cells - 8 hour (AID 1224890). Further: nearly all actives have a fitted effect of over 45% in size. Further: potency means the concentration at half of the fitted maximal effect. In a few lines:
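First, HepG2 cells (600/well) mixed with reagent were plated; second, after 5 h at 37 C they received compounds via pintool; third, fluorescence was measured at 0 h through 40 h at 8 h intervals.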

Test [7] in a line: qHTS assay to identify small molecule antagonists of the estrogen receptor alpha (ER-alpha) signaling pathway using the BG1 cell line in the presence of 0.1 nM 17-beta-estradiol - cell viability counter screen (AID 1259241). Further: nearly all actives have a fitted effect of over 40% in size. In short, it runs like this:
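CellTiter-Fluor read (30 min, 37C) on ER-alpha/ERE-luc VM7Luc4E2 cells; 22 hr compound treatment; agonist 0.1 nM E2 final; same-well multiplex.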

Test [8] in a line: qHTS assay to identify small molecule antagonists of the androgen receptor (AR) signaling pathway using the MDA cell line in the presence of 0.5 nM R1881 - cell viability counter screen (AID 1259242). Further: nearly all actives have a fitted effect of over 45% in size. In short, it runs like this: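 qHTS format. MDA-kb2 (MMTV-luc, AR/GR responsive) + cpd + 0.5 nM R1881 final, 16 hr 37C/0% CO2 → CellTiter-Fluor 30 min → fluorescence intensity.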

The target of test [9] is Androgen receptor (Homo sapiens) (UniProt P10275). The test is described as follows: qHTS assay to identify small molecule antagonists of the androgen receptor (AR) signaling pathway using the MDA cell line in the presence of 0.5 nM R1881 (AID 1259243). Further: nearly all actives have a fitted effect of over 50% in size. In short, it runs like this:
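Antagonist mode quantitative HTS in MDA-kb2 MMTV-luciferase cells, agonist R1881 at 0.5 nM final, 16 hr exposure at 37C and 0% CO2, luminescent detection.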

Test [10] in a line: qHTS assay to identify small molecule HDAC inhibitors (AID 1259364).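 Further: wild-type HCT-116 cells with endogenous class I/II HDAC activity; top concentration of the series differs between compounds; nearly all actives have a fitted effect of over 45% in size.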 In a few lines:
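Quantitative high-throughput format: overnight-seeded HCT-116 cells got compounds for 2 hr at 37C; HDAC-Glo I/II reagent added, 30 min RT, luminescence measured.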

Test [11] is described as follows: qHTS assay to identify small molecule HDAC inhibitors - cell viability counter screen (AID 1259365). In a few lines:
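To flag cytotoxic hits, 1,500 wild-type HCT-116 cells per well, plated the day before, receive test compounds for 2hr at 37 C before CellTiter-Glo reagent and a luminescence read.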

The nature of test [12]: qHTS assay to identify small molecule antagonists of the sonic hedgehog signaling (Shh) pathway - cell viability counter screen (AID 1259367). Further: nearly all actives have a fitted effect of over 55% in size. In a few lines:
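Fluorescence read-out (CellTiter-Fluor, 1 hr at 37C) taken after 23 hr compound treatment of 3T3 Gli1-Luc cells stimulated with conditioned medium. Cells were seeded at 2,000 per well and pre-incubated 4 hr.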

Test [13] can be described thus: qHTS assay to identify small molecule agonists of the sonic hedgehog signaling (Shh) pathway (AID 1259368; calls by dose curve;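 further: NIH/3T3-derived 3T3Gli1-Luc cells carrying a stable Gli1-driven firefly luciferase reporter; series mostly up to about 92 µM; nearly all actives have a fitted effect of over 15% in size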). In short, it runs like this:
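Quantitative high-throughput format using a Gli1-driven firefly luciferase reporter line derived from NIH/3T3 cells. After a 24 hr compound treatment at 37 C and 5% CO2, luminescence reported Gli1 response element activity.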

Test [14] deals with Estrogen receptor beta (Homo sapiens) (UniProt Q92731). Put plainly: qHTS assay to identify small molecule agonists of the estrogen receptor beta (ER-beta) signaling pathway (AID 1259377; active means well fitted activation curve with a large enough effect in the signal ratio in the repeat runs, not every such curve was filed as active; the % refers to the signal ratio). In short, it runs like this: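 Screening used GripTite ER-beta-UAS-bla cells held in 2% charcoal-stripped FBS medium. After overnight (16 hr) compound incubation at 37C, beta-lactamase activity was detected with a FRET substrate by fluorescence.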
Chain of Estrogen receptor beta (Homo sapiens) (Q92731 whole entry, looked up): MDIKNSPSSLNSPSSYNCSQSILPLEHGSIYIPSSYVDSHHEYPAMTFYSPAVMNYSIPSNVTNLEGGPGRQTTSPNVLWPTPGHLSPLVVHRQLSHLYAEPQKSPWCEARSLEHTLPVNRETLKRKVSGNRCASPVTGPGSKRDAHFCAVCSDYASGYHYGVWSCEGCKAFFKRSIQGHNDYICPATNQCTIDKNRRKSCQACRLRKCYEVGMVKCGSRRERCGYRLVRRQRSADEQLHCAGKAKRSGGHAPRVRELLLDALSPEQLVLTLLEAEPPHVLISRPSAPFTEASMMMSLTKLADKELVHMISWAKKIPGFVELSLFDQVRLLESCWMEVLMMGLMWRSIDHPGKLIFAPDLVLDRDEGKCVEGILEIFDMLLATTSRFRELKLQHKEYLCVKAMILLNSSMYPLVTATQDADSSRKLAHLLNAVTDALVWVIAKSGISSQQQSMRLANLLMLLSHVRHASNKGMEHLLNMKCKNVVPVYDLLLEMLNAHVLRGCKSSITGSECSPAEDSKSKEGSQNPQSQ

Test [15] has the same target. The test is described as follows: qHTS assay to identify small molecule antagonists of the estrogen receptor beta (ER-beta) signaling pathway (AID 1259378; active means well fitted inhibition curve with a large enough effect in the signal ratio in the repeat runs, not every such curve was filed as active; the % refers to the signal ratio). In a few lines: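 ER-beta-UAS-bla HEK293T cells in 2% charcoal-stripped FBS medium treated with compound plus 1nM final 17-beta-estradiol for 16 hr at 37C. Beta-lactamase reporter read by FRET substrate fluorescence after 2 hours at room temperature.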

In test [16] the target is Estrogen receptor (Homo sapiens) (UniProt P03372). Put plainly: qHTS assay to identify small molecule antagonists of the estrogen receptor alpha (ER-alpha) signaling pathway using the BG1 cell line in the presence of 0.1 nM 17-beta-estradiol (AID 1259244). Further: nearly all actives have a fitted effect of over 50% in size. Further: potency means the concentration at half of the fitted maximal effect. In a few lines: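 Reporter is a stably transfected luciferase under four estrogen responsive elements in VM7Luc4E2 cells expressing native full-length ER-alpha; inhibition of 0.1 nM (final) 17beta-estradiol-driven signal over 22 h is read by luminescence.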
Chain of Estrogen receptor (Homo sapiens) (P03372 whole entry, looked up): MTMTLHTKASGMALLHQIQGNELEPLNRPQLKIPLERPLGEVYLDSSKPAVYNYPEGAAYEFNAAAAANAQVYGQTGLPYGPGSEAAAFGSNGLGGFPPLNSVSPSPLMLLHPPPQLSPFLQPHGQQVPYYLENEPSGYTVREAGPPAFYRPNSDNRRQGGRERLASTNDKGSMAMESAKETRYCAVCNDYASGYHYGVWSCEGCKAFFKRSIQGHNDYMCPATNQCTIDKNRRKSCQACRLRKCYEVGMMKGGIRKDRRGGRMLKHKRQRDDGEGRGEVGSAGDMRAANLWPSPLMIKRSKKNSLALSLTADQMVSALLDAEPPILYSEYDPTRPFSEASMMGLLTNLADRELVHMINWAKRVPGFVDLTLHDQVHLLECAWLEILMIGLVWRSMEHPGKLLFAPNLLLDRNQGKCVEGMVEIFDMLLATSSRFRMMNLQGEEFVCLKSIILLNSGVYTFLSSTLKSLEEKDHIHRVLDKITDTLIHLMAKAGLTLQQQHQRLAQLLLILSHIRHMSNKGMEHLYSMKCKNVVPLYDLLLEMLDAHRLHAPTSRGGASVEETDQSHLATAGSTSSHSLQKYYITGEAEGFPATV

The nature of test [17]: qHTS assay to identify small molecule phospholipidosis (PLD) inducers (AID 1259344; active means well fitted curve in the direction sought with a large enough effect; an effect the other way counts as inactive or inconclusive). In short, it runs like this:
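Read-out is LipidTOX Red fluorescence (ex 595/em 615) imaged in HepG2 cells after 24 h compound exposure at 37 C, with Hoechst nuclear counterstain (ex 352/em 461) allowing per-cell normalisation.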

Test [18] can be described thus: qHTS assay to identify small molecule antagonists of the sonic hedgehog signaling (Shh) pathway (AID 1259369; calls by dose curve; further: nearly all actives have a fitted effect of over 45% in size; further: potency means the concentration at half of the fitted maximal effect). In short, it runs like this: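 Stable Gli1-Luc reporter NIH/3T3 clone; quantitative HTS in stimulated mode with conditioned medium. Luminescence measured after 24hr compound treatment at 37 C.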
Test [19] is described as follows: qHTS assay to identify small molecule agonists of the sonic hedgehog signaling (Shh) pathway - cell viability counter screen (AID 1259366). Further: nearly all actives have a fitted effect of over 50% in size. In short, it runs like this:
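Fluorescence from CellTiter-Fluor reports live cells in this counter screen. NIH/3T3-derived Gli1-Luc reporter cells receive test compounds for 24hr at 37C; reagent goes in at 23hr.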
On the % scale 0 is the no-effect control and ±100 the full control effect.

Chain of Androgen receptor (Homo sapiens) (P10275 whole entry, looked up): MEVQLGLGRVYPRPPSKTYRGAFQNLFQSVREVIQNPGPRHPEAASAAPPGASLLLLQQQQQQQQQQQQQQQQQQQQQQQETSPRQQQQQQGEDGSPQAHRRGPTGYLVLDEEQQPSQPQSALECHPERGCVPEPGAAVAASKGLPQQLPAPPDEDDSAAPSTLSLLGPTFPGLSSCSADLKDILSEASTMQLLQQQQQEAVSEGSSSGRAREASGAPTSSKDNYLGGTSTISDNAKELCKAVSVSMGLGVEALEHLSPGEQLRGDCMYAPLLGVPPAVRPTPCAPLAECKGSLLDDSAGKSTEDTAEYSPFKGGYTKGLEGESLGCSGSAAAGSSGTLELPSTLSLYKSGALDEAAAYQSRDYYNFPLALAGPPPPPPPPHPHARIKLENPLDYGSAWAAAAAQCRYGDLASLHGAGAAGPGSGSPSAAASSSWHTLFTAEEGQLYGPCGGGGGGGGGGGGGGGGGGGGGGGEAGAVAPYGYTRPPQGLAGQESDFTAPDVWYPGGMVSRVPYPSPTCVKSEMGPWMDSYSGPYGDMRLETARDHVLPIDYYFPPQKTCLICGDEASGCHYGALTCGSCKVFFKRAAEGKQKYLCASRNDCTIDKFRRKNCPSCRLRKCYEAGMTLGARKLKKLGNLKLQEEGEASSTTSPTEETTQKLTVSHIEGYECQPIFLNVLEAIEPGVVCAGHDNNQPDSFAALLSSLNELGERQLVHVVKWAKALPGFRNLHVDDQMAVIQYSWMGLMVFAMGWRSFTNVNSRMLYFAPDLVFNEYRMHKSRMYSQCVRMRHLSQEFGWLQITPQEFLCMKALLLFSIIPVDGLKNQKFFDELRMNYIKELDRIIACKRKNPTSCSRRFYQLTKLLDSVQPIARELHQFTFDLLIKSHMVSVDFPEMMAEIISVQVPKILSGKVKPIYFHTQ

Turning to `COc1cc2ncnc(Nc3cccc(Cl)c3)c2cc1OC`, the cytotoxicity increase in test [1] was -7.13% [at 15.8 µM]; in test [6] it was -18% [at 15.8 µM]. Moreover, the activity change, negative = cytotoxicity was -2.37% [at 15.8 µM] in test [2]; -3.64% [at 15.8 µM] in test [3]; -27.3% [at 15.8 µM] in [5]; -7.05% [at 19 µM] in test [7]; 2.53% [at 19 µM] in test [11]. The activity change is -3.26% [at 15.8 µM, hits give high values] in test [4] and -3.79% [at 18.9 µM, hits give high values] in test [13]. The viability change, negative = cytotoxic was -6.19% [at 19 µM] in [8] and -19.1% [at 19 µM] in [12]. For the same compound, the activity, negative = inhibition was 23.3% [at 19 µM] in test [9] and -15.9% [at 19 µM] in test [15]. For the same compound, in test [10], the activity change, negative = inhibition was -7.18% [at 19 µM]. In addition, the activation in test [14] was -5.03% [at 19 µM].

Regarding `CN(C/C=C/c1ccccc1)Cc1cccc2ccccc12`, the Potency in test [1] is 19 µM (active); in test [4], 19 µM (active); in test [6], 23.9 µM (active). Further, the Potency entry in test [5], in test [7], in test [8], in test [16], in test [17] and in [10] was “inactive” each time. In addition, the Potency result in test [12], in test [13], in test [18] and in test [15] was “inactive” each time. Moreover, in [14], the result was inactive.

With `CCCOC(=O)c1ccc(O)cc1`, the Potency result in test [1], in test [4], in [5], in [6], in test [7] and in test [8] was “inactive” throughout. Besides, the Potency result in test [16], in test [17], in test [11], in [19], in test [12] and in test [13] was “inactive” each time. Moreover, the Potency in test [2] was 21.9 µM (active); in test [18], 2.43 µM (active).

Turning to `CC1=CC[C@@H](C(C)(C)O)CC1`, the Potency result in [1], in [2], in [4], in [5], in test [6] and in test [7] was “inactive” in each case. Further, the Potency entry in test [8], in test [9], in [16], in test [10], in [11] and in [19] was “inactive” throughout. Further, the Potency entry in test [12], in test [13] and in test [18] was “inactive” in each case.

As for `C/C=C/C(=O)OCC(C)C`, the Potency entry in [1], in [2], in test [4], in test [5], in [6] and in test [7] was “inactive” in each case. In addition, the Potency result in test [8], in test [9], in test [16], in test [10], in test [11] and in test [19] was “inactive” in each case. Further, the Potency entry in test [12], in test [13], in test [18] and in test [15] was “inactive” throughout. Besides, the result in test [14] was inactive.

`CC(C)(c1ccc(Oc2ccc(N)cc2)cc1)c1ccc(Oc2ccc(N)cc2)cc1`: the Potency entry in test [1], in test [4], in test [5], in test [6], in test [7] and in test [10] was “inactive” in each case. Further, the Potency result in [11], in test [12] and in test [13] was “inactive” in each case. Moreover, the Potency in test [16] was 61.1 µM (active). Moreover, in test [14], the outcome was inactive.

As for `Nc1ccc(F)c([N+](=O)[O-])c1`, the Potency result in test [1], in [4], in test [5], in test [6], in [7] and in test [8] was “inactive” throughout. The Potency entry in test [16], in [10], in [19], in [12], in test [13] and in test [18] was “inactive” throughout. Besides, the Potency result in test [15] is “inactive”. The outcome in test [14] was inactive.
